# Assay results from PubChem BioAssay.
# Values without a mark were called inactive. The list shows a part of the results. The source made the active and inactive calls. Rule as the data show it, unless noted: active = inhibition above about 25%; inactive = the rest.
# Legend:
# [1] = target: Nuclear receptor coactivator 1 (Homo sapiens) (UniProt Q15788); assay: SRC1 coactivator transcriptional activity inhibitors, confirmation, cell-based, luminescence, quadruplicate (AID 588820;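 active = mean inhibition above 46.68%, the untreated control wells mean plus 3 SD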;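 also: 0% = DMSO wells and 100% = gossypol 36 µM treated wells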); settings: HEK293 GAL4-SRC1 luciferase reporter, at 3.6 µM, hits give high values
# [2] = VP16 transactivation inhibitors, counter-screen for SRC1 inhibitor project, cell-based, luminescence, high throughput (AID 588824); settings: cell-based VP16 transactivation luciferase luminescence; at 3.6 µM; hits give high values
# [3] = StAR promoter reporter inhibitors, counter-screen for LRH-1 inverse agonist project, cell-based, luminescence, high throughput (AID 651611; in the data active = inhibition above about 28%); settings: StAR promoter luciferase reporter counterscreen, at 3.6 µM, hits give high values
# [4] = target: Nuclear receptor subfamily 5 group A member 2 (Homo sapiens) (UniProt O00482); assay: LRH-1 (NR5A2) inverse agonists, retest, confirmation, cell-based, luminescence (AID 651613; in the data active = inhibition above about 42%;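 also: HEK293T cells co-transfected with LRH-1 and StAR promoter luciferase reporter; 0% = vehicle wells and 100% = parental cells lacking receptor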); settings: cell-based LRH-1 luciferase reporter, inverse agonism; at 3.6 µM; hits give high values
# [5] = target: Steroidogenic factor 1 (Homo sapiens) (UniProt Q13285); assay: SF1 (NR5A1) inverse agonists, counter-screen for LRH-1 inverse agonist project, cell-based, luminescence, high throughput (AID 651614; in the data active = inhibition above about 44%;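 also: cells cotransfected with StAR promoter reporter and SF1 expression vector; 0% = vehicle on cells with receptor and 100% = vehicle on cells lacking receptor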); settings: cell-based SF1 luciferase reporter, at 3.6 µM, hits give high values
# [6] = VP16 transactivation reporter inhibitors, counter-screen for LRH-1 inverse agonist project, cell-based, luminescence, high throughput (AID 651615; in the data active = inhibition above about 33%); settings: Gal4-VP16 luciferase reporter cells, at 3.6 µM, hits give high values
# [7] = growth loss of phage-infected RecBCD+ E. coli, confirmation, RecBCD inhibitor project, absorbance, E. coli V66, T4 gene 2 phage (AID 651982;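 active = mean inhibition over triplicates exceeding the hit threshold derived in the original primary screen, cut at about 11% in these data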); settings: E. coli V66 + T4 2- phage, growth OD; at 11.9 µM; hits give high values
# [8] = E. coli viability inhibition, counter-screen for RecBCD inhibitor project, absorbance, high throughput (AID 651983; in the data active = inhibition above about 20%;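 also: E. coli strain V66 grown with compound alone and no phage infection; 0% = bacteria with DMSO vehicle only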); settings: absorbance (OD) growth, at 11.9 µM, hits give high values
# [9] = growth loss of phage-infected AddAB-carrying E. coli, confirmation, counter-screen for RecBCD inhibitor project, absorbance, E. coli V3065, T4 phage (AID 651984;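 active = mean inhibition above the solvent-only control wells' mean plus 3 SD, cut at about 22% in these data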;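 also: higher means less bacterial growth from phage killing when AddAB is blocked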); settings: E. coli expressing H. pylori AddAB + T4 phage, OD growth; at 11.9 µM; hits give high values; gene 2 mutant T4, recBCD-deleted host
# [10] = target: Oxysterols receptor LXR-beta (Homo sapiens) (UniProt P55055); assay: LXR agonists, Gal4 luciferase reporter, confirmation, counter-screen for hcDAF-12 agonist project, cell-based, luminescence, HEK293, H. contortus campaign (AID 743027;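 active = mean percent activation of the reporter above a cutoff set as the average over tested compounds plus their standard deviation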); settings: HEK293 Gal4-LXR tk-luc reporter, 24 h, at 6.8 µM, hits give high values, normalized: DMSO 0%, positive control 100%
# [11] = tested on: Nuclear hormone receptor DAF-12 (Haemonchus contortus); assay: H. contortus DAF-12 receptor agonists, confirmation, cell-based, luminescence, HEK293, lit1-tk-luc, triplicate (AID 743032;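 active = mean activation across triplicate tests above the threshold derived from the earlier primary screen, cut at about 5.5% in these data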;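 also: 0% = DMSO only wells and 100% = 3 µM Δ7-dafachronic acid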); settings: HEK293 hcDAF-12 lit1-tk-luc reporter, at 6.8 µM, hits give high values, % of Δ7-dafachronic acid response
# [12] = target: Receptor-interacting serine/threonine-protein kinase 2 (Homo sapiens) (UniProt O43353); assay: NOD2-RIPK2 binding disruptors, retest, confirmation, fluorescence, CHO cells, BLA complementation, triplicate (AID 624370;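 active = mean inhibition across replicates above a set limit taken from the earlier primary screen, cut at about 21% in these data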;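 also: 0% = DMSO-only wells and the high end = clavulanate BLA-blocked wells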); settings: CCF4 FRET, at 4.98 µM, hits give high values
# [13] = beta-lactamase reporter inhibitors in CHO cells, confirmation, artefact control for NOD2-RIPK2 interaction inhibitor project, cell-based, CHO-K1 CMV-bla, CCF4 FRET, fluorescence (AID 624371;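 active = mean inhibition above the low-control mean inhibition plus three low-control SD, cut at about 11% in these data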;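 also: 0% = DMSO only wells and 100% = clavulanate high control wells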); settings: CCF4 FRET ratio, counterscreen, at 4.98 µM, hits give high values
# [14] = tested on: transactivating tegument protein VP16 (Human herpesvirus 1); assay: VP16 transactivation reporter inhibitors, counter-screen for SRC2 inhibitor project, cell-based, luminescence, single concentration (AID 652007; in the data active = inhibition above about 36%); settings: cell-based VP16 transactivation luciferase reporter, at 8.9 µM, hits give high values
# [15] = target: Nuclear receptor coactivator 2 (Homo sapiens) (UniProt Q15596); assay: SRC2 coactivator transcriptional activity inhibitors, confirmation, cell-based, luminescence, HEK293, triplicate (AID 652008;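 active = mean inhibition above 46.5%, the solvent-only control mean plus 3 SD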;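 also: 0% = DMSO-treated cells and 100% = Gossypol at 36 µM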); settings: HEK293 GAL4-SRC2 luciferase reporter, at 8.9 µM, hits give high values
# [16] = tested on: DAF-12 nuclear receptor (Heterodera glycines), GAL4-LBD fusion; assay: H. glycines DAF-12 receptor agonists, confirmation, cell-based, luminescence, HEK293, GAL4-LBD fusion (AID 743050;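 active = mean activation over triplicate wells above the hit cutoff derived from the earlier primary screen, cut at about 11% in these data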;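 also: 0% = DMSO low control and 100% = 2 mM sodium butyrate high control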); settings: HEK293 GAL4-hgDAF12 luciferase reporter, agonist mode; at 6.8 µM; hits give high values; percent of butyrate response
# [17] = target: Oxysterols receptor LXR-beta (Homo sapiens) (UniProt P55055); assay: LXR agonists, Gal4 luciferase reporter, confirmation, counter-screen for hgDAF-12 agonist project, cell-based, luminescence, HEK293, H. glycines campaign (AID 743051;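 active = mean activation of the triplicate above a set limit carried over from the primary screen, none filed active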); settings: 24 h, at 6.8 µM, hits give high values
# Sequence of Nuclear receptor coactivator 2 (Homo sapiens) (Q15596 whole entry, looked up, the tested form may be a part): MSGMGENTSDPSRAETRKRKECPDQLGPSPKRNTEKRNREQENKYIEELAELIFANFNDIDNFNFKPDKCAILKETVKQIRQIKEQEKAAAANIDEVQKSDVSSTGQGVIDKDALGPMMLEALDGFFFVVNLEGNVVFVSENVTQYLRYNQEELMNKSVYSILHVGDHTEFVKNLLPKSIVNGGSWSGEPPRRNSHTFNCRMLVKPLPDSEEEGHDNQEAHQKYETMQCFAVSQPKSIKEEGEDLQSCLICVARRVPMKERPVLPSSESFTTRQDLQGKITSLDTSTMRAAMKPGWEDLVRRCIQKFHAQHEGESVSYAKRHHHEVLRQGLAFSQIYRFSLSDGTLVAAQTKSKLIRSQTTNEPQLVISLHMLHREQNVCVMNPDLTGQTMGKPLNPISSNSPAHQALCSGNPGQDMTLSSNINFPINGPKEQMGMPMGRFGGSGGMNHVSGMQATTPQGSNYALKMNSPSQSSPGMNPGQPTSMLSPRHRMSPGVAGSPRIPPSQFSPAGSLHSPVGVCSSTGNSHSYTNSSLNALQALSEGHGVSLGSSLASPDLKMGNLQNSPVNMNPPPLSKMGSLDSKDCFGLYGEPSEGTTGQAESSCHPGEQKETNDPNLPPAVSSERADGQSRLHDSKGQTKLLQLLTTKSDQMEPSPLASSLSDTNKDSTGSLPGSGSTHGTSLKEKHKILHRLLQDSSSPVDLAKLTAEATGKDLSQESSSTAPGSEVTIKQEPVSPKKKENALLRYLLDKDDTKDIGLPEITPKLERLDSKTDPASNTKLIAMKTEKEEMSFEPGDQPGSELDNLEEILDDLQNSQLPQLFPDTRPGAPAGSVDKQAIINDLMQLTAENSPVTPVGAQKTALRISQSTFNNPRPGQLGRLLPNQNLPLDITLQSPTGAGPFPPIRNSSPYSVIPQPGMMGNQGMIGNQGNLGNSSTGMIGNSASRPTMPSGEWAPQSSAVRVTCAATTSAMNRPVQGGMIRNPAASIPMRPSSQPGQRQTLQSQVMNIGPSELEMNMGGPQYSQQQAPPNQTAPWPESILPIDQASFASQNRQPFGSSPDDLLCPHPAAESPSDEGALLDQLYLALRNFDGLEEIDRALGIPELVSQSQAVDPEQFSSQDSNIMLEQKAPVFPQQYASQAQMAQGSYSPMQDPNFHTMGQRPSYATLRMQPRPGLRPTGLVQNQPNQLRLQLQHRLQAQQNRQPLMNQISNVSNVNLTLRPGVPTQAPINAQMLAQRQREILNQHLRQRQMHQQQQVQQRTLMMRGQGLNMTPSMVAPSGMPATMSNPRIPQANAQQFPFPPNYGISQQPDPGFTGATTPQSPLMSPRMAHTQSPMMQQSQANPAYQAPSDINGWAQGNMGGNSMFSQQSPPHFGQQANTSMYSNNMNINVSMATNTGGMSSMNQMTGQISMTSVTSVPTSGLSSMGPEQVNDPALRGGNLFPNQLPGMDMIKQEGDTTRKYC
# Sequence of Nuclear receptor coactivator 1 (Homo sapiens) (Q15788 whole entry, looked up, the tested form may be a part): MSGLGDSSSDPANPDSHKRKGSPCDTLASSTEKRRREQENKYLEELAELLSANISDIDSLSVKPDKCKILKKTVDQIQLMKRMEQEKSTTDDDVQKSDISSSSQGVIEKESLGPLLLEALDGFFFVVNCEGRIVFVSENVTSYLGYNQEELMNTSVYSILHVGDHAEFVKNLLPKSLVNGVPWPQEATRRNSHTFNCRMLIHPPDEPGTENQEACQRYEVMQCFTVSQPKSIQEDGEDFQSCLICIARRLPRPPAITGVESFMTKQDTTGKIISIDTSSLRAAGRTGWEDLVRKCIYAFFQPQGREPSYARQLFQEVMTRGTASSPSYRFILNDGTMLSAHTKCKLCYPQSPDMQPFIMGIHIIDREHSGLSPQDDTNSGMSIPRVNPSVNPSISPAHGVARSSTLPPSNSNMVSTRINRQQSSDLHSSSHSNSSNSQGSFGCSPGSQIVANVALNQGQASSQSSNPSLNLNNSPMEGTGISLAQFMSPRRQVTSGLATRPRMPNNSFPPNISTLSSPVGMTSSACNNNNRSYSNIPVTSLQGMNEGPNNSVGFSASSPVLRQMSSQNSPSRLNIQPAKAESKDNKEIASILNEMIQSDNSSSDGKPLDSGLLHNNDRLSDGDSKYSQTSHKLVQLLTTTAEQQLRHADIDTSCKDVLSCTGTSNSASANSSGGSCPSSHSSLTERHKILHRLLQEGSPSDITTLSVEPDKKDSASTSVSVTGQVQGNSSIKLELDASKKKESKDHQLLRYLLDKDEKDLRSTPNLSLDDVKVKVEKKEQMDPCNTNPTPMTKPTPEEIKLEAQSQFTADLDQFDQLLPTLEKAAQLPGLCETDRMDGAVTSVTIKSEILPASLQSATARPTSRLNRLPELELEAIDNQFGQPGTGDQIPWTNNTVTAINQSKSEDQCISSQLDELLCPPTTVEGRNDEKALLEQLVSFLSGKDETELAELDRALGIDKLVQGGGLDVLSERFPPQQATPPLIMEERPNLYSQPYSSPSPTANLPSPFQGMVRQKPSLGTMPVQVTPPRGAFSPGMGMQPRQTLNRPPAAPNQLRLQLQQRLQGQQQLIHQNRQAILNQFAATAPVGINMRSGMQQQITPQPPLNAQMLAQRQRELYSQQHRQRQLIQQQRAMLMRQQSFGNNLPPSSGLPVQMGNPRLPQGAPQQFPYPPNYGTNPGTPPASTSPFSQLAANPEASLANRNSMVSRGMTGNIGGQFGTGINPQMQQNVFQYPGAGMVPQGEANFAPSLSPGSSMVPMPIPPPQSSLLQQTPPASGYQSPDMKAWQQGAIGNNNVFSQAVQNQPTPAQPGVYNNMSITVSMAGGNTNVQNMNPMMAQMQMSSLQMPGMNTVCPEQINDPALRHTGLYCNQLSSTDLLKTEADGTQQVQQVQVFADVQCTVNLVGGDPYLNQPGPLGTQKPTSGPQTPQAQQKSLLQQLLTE
# Sequence of Steroidogenic factor 1 (Homo sapiens) (Q13285 whole entry, looked up, the tested form may be a part): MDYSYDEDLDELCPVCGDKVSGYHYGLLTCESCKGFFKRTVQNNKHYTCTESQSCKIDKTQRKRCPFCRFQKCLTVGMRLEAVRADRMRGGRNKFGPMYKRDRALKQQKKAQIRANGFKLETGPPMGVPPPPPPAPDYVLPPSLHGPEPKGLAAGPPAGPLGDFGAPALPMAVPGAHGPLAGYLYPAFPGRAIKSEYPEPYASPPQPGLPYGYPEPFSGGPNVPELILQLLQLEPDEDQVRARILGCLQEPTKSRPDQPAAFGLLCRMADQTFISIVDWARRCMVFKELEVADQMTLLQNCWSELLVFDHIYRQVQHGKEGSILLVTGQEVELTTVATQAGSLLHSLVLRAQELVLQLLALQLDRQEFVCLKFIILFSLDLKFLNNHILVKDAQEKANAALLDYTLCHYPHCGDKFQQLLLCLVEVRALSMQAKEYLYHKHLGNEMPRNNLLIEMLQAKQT
# Sequence of Receptor-interacting serine/threonine-protein kinase 2 (Homo sapiens) (O43353 whole entry, looked up): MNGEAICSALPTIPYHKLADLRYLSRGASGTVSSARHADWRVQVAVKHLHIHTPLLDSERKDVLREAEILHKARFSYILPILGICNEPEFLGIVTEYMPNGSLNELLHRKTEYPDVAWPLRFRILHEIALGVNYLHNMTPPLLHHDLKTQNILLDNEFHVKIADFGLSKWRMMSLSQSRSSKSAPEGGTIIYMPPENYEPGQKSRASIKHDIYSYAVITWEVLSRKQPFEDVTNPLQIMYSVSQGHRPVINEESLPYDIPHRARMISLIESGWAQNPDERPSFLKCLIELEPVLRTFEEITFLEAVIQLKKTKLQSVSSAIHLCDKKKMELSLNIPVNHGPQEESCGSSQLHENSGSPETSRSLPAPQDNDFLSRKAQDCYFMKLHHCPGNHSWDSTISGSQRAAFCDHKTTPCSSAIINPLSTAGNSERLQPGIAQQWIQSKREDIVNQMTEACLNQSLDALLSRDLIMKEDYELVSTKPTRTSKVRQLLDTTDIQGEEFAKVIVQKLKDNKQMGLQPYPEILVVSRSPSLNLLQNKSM
# Sequence of Nuclear receptor subfamily 5 group A member 2 (Homo sapiens) (O00482 whole entry, looked up): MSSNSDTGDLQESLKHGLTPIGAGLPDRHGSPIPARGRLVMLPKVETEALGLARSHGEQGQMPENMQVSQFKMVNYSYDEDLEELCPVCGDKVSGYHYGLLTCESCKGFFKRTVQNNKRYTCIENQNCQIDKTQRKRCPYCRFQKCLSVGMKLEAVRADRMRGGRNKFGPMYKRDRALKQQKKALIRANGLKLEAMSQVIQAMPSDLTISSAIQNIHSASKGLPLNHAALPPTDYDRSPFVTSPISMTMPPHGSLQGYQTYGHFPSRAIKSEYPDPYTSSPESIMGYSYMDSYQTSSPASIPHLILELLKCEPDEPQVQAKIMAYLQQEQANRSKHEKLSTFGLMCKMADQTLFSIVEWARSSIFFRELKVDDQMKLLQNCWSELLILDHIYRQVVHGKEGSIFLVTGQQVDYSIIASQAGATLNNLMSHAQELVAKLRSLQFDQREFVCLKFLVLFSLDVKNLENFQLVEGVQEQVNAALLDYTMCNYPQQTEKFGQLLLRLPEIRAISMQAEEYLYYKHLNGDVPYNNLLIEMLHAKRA
# Sequence of Oxysterols receptor LXR-beta (Homo sapiens) (P55055 whole entry, looked up, the tested form may be a part): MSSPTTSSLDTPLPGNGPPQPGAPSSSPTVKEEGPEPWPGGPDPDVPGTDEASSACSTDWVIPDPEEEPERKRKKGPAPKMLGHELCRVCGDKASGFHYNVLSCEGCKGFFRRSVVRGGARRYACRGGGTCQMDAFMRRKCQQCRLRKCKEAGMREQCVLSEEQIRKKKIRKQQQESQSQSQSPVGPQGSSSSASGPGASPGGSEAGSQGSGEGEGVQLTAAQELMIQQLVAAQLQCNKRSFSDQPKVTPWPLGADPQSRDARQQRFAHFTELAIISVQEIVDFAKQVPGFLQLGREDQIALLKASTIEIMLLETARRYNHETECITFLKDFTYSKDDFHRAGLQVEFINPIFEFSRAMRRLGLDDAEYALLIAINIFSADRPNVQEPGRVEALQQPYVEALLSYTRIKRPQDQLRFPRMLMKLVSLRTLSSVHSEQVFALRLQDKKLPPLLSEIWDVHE
smiles,measurement,setting,value
CC(=O)NC(c1ccc(Cl)cc1Cl)c1ccc2cccnc2c1O (stereo not drawn),inhibition,[1],67.2% (active)
same,inhibition,[2],70.6% (active)
same,inhibition,[3],85.4% (active)
same,inhibition,[4],102% (active)
same,inhibition,[5],86.8% (active)
same,inhibition,[6],80.2% (active)
CC(=NNC(=S)N1CCCCC1)c1ccccn1,inhibition,[1],36.5%
same,inhibition,[2],61.5% (active)
same,inhibition,[3],70.5% (active)
same,inhibition,[4],95.3% (active)
same,inhibition,[5],82.2% (active)
same,inhibition,[6],52.6% (active)
Cc1c(C(C)C)c(=O)n(-c2ccc(S(=O)(=O)NCc3ccccc3)cc2)n1C,inhibition,[1],-18.5%
same,inhibition,[2],30.9% (active)
same,inhibition,[3],16.5%
same,inhibition,[4],54.3% (active)
same,inhibition,[5],55.1% (active)
same,inhibition,[6],44.1% (active)
Cc1nc2ccc(NC(=O)c3cc(S(=O)(=O)N(C)c4ccccc4)ccc3Cl)cc2s1,inhibition,[1],-5.16%
same,inhibition,[2],33.7% (active)
same,inhibition,[3],30.4% (active)
same,inhibition,[4],57.5% (active)
same,inhibition,[5],59.5% (active)
same,inhibition,[6],47.6% (active)
O=C(Nc1nonc1NC(=O)c1cccs1)c1cccs1,inhibition,[1],-7.76%
same,inhibition,[2],21.9%
same,inhibition,[3],30.2% (active)
same,inhibition,[4],64.1% (active)
same,inhibition,[5],66% (active)
same,inhibition,[6],52.7% (active)
CCCCCCCCNc1ncnc2ccccc12,inhibition,[1],-40.4%
same,inhibition,[2],29.4% (active)
same,inhibition,[3],22.2%
same,inhibition,[4],63.7% (active)
same,inhibition,[5],56.2% (active)
same,inhibition,[6],63.4% (active)
Clc1ccc(-c2nnc(CSc3nnc(-c4cccs4)n3Cc3ccccc3)o2)cc1,inhibition,[1],-0.02%
same,inhibition,[2],30.5% (active)
same,inhibition,[3],5.56%
same,inhibition,[4],51.7% (active)
same,inhibition,[5],48.9% (active)
same,inhibition,[6],41.6% (active)
Brc1ccc2c(c1)-c1ccccc1C1=NCCN12,inhibition,[1],-49.1%
same,inhibition,[2],40.9% (active)
same,inhibition,[3],39% (active)
same,inhibition,[4],104% (active)
same,inhibition,[5],75.8% (active)
same,inhibition,[6],71.6% (active)
Cc1cc2[nH]c3c(c[n+](C)c4ccccc34)c2cc1C,inhibition,[1],20.9%
same,inhibition,[2],47.8% (active)
same,inhibition,[3],41.7% (active)
same,inhibition,[4],100% (active)
same,inhibition,[5],66.4% (active)
same,inhibition,[6],84.2% (active)
O=C(NCc1ccccc1)c1cccc(NC(=O)c2ccccc2)c1,inhibition,[1],-0.73%
same,inhibition,[2],39.8% (active)
same,inhibition,[3],32.8% (active)
same,inhibition,[4],52.4% (active)
same,inhibition,[5],59.2% (active)
same,inhibition,[6],62% (active)
NC(=S)NN=Cc1ccc(OC(=O)COc2cc(Cl)c(Cl)cc2Cl)cn1,inhibition,[7],1.21%
same,inhibition,[8],5.2%
same,inhibition,[9],23.4% (active)
CN(C)CCNC(=O)c1ccc(Cl)c2cc3ccccc3nc12,activation,[10],0.85%
same,activation,[11],8.92% (active)
Cc1nnc(SCC(=O)Nn2cnnc2)s1,inhibition,[12],-0.84%
same,inhibition,[13],-0.41%
O=C1C=C(NCCc2cc(Br)c(O)c(Br)c2)C(=O)c2ncccc21,inhibition,[1],-170%
same,inhibition,[2],14.2%
same,inhibition,[14],4.39%
same,inhibition,[15],25.9%
O=C(Cc1csc(Nc2nc(=S)[nH]c3ccccc23)n1)NCCCN1CCN(c2cccc(Cl)c2)CC1,inhibition,[12],38% (active)
same,inhibition,[13],55.8% (active)
CC(C)(C)OC(=O)N1CCC(NC(=O)c2[nH]cnc2C(=O)N[C@@H](Cc2ccccc2)C(=O)OCc2ccccc2)CC1,inhibition,[12],16.1%
same,inhibition,[13],-4.79%
O=C1CC(C(F)(F)C(F)(F)C(F)(F)C(F)(F)F)=Nc2ccccc2N1,inhibition,[12],-1.13%
same,inhibition,[13],0.83%
CNc1cncc(-c2ccc(NS(C)(=O)=O)cc2)n1,inhibition,[1],20.8%
same,inhibition,[2],31% (active)
same,activation,[16],8.61%
same,activation,[17],0.06%
CCOC(=O)C1=C(C)N(C[C@@H]2CC[C@@H](Cc3ccc(-c4ccccc4)cc3)O2)C(=O)NC1c1ccc([N+](=O)[O-])cc1 (stereo partly drawn),inhibition,[12],-2.24%
same,inhibition,[13],-1.01%
O=C(Nc1ccc2c(c1)OCCO2)C(c1cc2ccccc2o1)N1CCN(c2ccc(F)cc2)CC1 (stereo not drawn),inhibition,[1],3.86%
same,inhibition,[2],-2.84%
same,inhibition,[14],-43.1%
same,inhibition,[15],28.6%
O=[N+]([O-])c1ccc2c(c1)-c1ccccc1C2=NO,inhibition,[1],21.4%
same,inhibition,[2],9.81%
same,inhibition,[14],12.1%
same,inhibition,[15],13.5%
CCN1CCN(C(=S)c2ccc(-c3ccccc3)cc2)CC1,inhibition,[1],37.8%
same,inhibition,[2],12.8%
same,inhibition,[14],15.4%
same,inhibition,[15],78.8% (active)
CCN(C(=O)c1cc(S(=O)(=O)N2CCCCC2)c[nH]1)c1ccc(OC)cc1,inhibition,[1],28.1%
same,inhibition,[2],22.5%
same,inhibition,[14],8.33%
same,inhibition,[15],25.9%
O=C(Nc1cccc2c1CCCC2)c1cc([N+](=O)[O-])ccc1Cl,inhibition,[1],19%
same,inhibition,[2],25%
same,inhibition,[14],48.5% (active)
same,inhibition,[15],62.2% (active)
COc1ccccc1NS(=O)(=O)c1cccc(NC(=O)c2cncc(Br)c2)c1,inhibition,[1],20%
same,inhibition,[2],25.1%
same,inhibition,[14],14.8%
same,inhibition,[15],21%
O=C(NN=Cc1ccc(N2CCOCC2)cc1)c1cc2ccccc2cc1O,inhibition,[12],0.56%
same,inhibition,[13],2.74%
Cc1cccc(-n2ncc(Cl)c(Cl)c2=O)c1,inhibition,[12],31.5% (active)
same,inhibition,[13],2.52%
CC(=O)Nc1ccc(C=Cc2ccc([N+](=O)[O-])cc2)cc1,inhibition,[12],21.3% (active)
same,inhibition,[13],33.9% (active)
